Test results reported in PubChem BioAssay.
Calls of active or inactive are those of the source.

Legend:
[1] = molecular target: Albumin (Bos taurus) (UniProt P02769); experiment: bovine serum albumin binders on microarray, profiling panel, artefact control for SMM control protein annotation, biochemical, small-molecule microarray, Alexa647 label, 635/667 nm fluorescence (AID 1118); settings: BSA-A647 binding, fluorescence 635 nm, higher = more signal;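 note: score merges 667 nm emission intensity and signal-to-noise per printed compound spot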
Chain of Albumin (Bos taurus) (P02769 whole entry, looked up): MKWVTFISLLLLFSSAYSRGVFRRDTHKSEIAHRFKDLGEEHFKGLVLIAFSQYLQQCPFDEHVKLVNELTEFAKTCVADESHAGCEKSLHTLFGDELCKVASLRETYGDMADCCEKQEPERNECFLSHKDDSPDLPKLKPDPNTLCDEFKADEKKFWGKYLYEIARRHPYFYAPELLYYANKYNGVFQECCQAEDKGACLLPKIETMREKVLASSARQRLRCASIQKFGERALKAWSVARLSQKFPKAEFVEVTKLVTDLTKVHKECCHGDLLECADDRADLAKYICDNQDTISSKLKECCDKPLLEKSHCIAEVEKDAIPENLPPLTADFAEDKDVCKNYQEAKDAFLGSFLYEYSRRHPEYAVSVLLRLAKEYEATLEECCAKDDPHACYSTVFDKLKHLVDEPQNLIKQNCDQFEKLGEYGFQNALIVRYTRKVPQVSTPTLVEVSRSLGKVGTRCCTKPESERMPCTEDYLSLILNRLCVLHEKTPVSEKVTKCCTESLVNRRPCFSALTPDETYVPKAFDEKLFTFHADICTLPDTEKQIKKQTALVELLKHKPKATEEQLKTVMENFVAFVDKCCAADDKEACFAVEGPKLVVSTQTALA

[2] = small-molecule microarray binders of probe aXIP, primary screen, biochemical, NeuroSMM set, 635/667 nm fluorescence (AID 1119); settings: higher = more signal, called active from +8 up or from −8 down;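 note: probe is the protein aXip251-270 applied at 1 µg/mL to compound-printed slides; binding of probe to printed compounds measured as 667 nm fluorescence plus signal to noise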
[3] = small-molecule binders of probe aNOTCH3, primary screen, biochemical, small-molecule microarray, 635/667 nm fluorescence (AID 1120); settings: higher = more signal;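 note: probe is a biotin-tagged antibody raised against NOTCH3 rather than NOTCH3 protein; score merges spot fluorescence near 667 nm with spot signal to noise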
[4] = small-molecule binders of probe aNOTCH2, primary screen, biochemical, small-molecule microarray, 635/667 nm fluorescence (AID 1121); settings: higher = more signal;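 note: score merges feature fluorescence read at 667 nm with its signal to noise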
[5] = molecular target: Carbonic anhydrase 2 (Homo sapiens) (UniProt P00918); experiment: CAII small-molecule binders, profiling panel, biochemical, small-molecule microarray, Alexa647-labelled CAII (AID 1122); settings: CAII-A647 binding fluorescence, higher = more signal
[6] = COS7 lysate on small-molecule microarray, probe aHis, 635 nm (AID 1123); settings: COS7 cell lysate, fluorescence, higher = more signal;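 note: z-score combines 667nm fluorescence intensity with signal-to-noise per printed compound spot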
[7] = compound binding in COS7 lysate, probe aLAP1, primary screen, cell lysate, small-molecule microarray (AID 1124); settings: probe aLAP1, fluorescence, higher = more signal;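 note: lysate comes from COS7 cells expressing LAP1 and is applied at 0.3 µg/mL; score merges spot fluorescence near 667 nm with signal-to-noise over triplicate slides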
[8] = system: Sam68 (KHDRBS1); experiment: Sam68 small-molecule binders, primary screen, biochemical, small-molecule microarray, 635 nm fluorescence (AID 1125); settings: small-molecule microarray binding, higher = more signal;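 note: score merges 667 nm channel intensity with signal to noise over triplicate slides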
[9] = system: Chordin-like protein 2 (CHRDL2); experiment: CHRDL2 small-molecule binders, primary screen, biochemical, small-molecule microarray, 635 nm fluorescence (AID 1126); settings: small-molecule microarray binding, fluorescence 635 nm; higher = more signal;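 note: printed compound slides probed with Chrdl2 protein at 4 µg/mL for 1 h at 4 C; score merges 667 nm emission intensity with signal to noise over three replicate slides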
[10] = molecular target: Concanavalin-A (Canavalia ensiformis) (UniProt P02866); experiment: ConA small-molecule binders, primary screen, artefact control for SMM control protein annotation, biochemical, small-molecule microarray, Alexa647 label, 635 nm (AID 1127); settings: ConA-A647 binding fluorescence, higher = more signal;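 note: z combines 667 nm emission intensity with signal-to-noise across three replicate slides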
Chain of Concanavalin-A (Canavalia ensiformis) (P02866 whole entry, looked up): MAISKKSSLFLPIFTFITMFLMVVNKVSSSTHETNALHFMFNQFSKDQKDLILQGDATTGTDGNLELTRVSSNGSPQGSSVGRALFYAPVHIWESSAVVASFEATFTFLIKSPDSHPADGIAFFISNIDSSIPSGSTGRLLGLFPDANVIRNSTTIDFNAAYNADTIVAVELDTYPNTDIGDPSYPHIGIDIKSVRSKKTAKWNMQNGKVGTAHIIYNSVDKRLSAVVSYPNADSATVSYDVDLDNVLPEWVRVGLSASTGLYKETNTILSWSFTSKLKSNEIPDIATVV

[11] = anti-His antibody binders, primary screen, artefact control for SMM control protein annotation, biochemical, small-molecule microarray, 635 nm fluorescence (AID 1128); settings: anti-His Alexa647 antibody binding, higher = more signal;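 note: score merges feature fluorescence with signal-to-noise for each printed compound spot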
[12] = system: Human papillomavirus type 1a E7 protein (residues 1-88); experiment: HPV1a E7 small-molecule binders, primary screen, biochemical, small-molecule microarray, residues 1-88, 635 nm (AID 1129); settings: small-molecule microarray binding, fluorescence 635 nm; higher = more signal
[13] = molecular target: Focal adhesion kinase 1 (Homo sapiens) (UniProt Q05397); experiment: small-molecule microarray binders of FAK, primary screen, biochemical, 635/667 nm fluorescence, BSA, DTT (AID 1130); settings: PTK2 binding, 635 nm fluorescence, higher = more signal;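 note: composite of spot emission at 667 nm and signal to noise over triplicate slides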
Chain of Focal adhesion kinase 1 (Homo sapiens) (Q05397 whole entry, looked up): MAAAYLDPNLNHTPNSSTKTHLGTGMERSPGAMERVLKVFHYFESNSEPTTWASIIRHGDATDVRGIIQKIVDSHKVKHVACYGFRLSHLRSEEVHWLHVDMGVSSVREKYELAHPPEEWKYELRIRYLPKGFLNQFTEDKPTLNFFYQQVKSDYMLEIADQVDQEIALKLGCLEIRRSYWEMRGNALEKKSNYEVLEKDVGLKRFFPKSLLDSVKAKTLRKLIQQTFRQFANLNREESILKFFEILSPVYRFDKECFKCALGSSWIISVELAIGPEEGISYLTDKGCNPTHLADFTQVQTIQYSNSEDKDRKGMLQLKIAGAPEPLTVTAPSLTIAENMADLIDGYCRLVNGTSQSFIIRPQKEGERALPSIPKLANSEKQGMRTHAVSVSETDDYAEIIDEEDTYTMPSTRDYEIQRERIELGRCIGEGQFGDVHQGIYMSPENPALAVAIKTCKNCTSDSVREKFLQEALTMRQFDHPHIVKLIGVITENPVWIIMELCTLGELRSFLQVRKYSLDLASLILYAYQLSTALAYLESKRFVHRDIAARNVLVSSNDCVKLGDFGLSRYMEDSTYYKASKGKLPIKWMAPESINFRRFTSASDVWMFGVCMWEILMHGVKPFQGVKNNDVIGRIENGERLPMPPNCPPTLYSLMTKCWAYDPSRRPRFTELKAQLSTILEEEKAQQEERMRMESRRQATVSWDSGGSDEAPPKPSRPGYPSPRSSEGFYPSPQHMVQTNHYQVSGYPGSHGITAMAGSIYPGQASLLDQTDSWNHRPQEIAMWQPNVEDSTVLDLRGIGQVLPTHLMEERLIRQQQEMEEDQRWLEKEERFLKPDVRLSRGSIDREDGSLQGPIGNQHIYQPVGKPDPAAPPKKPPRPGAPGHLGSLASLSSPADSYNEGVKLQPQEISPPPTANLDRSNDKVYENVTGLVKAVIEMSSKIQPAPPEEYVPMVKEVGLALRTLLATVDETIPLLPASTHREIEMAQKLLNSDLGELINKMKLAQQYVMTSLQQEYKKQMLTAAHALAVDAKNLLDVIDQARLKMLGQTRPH

[14] = system: Fibrinogen (Alexa647-labelled); experiment: fibrinogen binders on compound microarrays, profiling panel, artefact control for SMM control-protein annotation, biochemical, small-molecule microarray, 635/667 nm fluorescence (AID 1131); settings: fibrinogen-A647 binding fluorescence, higher = more signal;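 note: z-score merges 667 nm fluorescence with per-spot signal-to-noise over triplicate slides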
[15] = molecular target: Follistatin (Homo sapiens) (UniProt P19883); experiment: follistatin binders on small-molecule microarrays, primary screen, biochemical, small-molecule microarray, 635/667 nm fluorescence (AID 1132); settings: FST binding, 635 nm fluorescence, higher = more signal
Chain of Follistatin (Homo sapiens) (P19883 whole entry, looked up): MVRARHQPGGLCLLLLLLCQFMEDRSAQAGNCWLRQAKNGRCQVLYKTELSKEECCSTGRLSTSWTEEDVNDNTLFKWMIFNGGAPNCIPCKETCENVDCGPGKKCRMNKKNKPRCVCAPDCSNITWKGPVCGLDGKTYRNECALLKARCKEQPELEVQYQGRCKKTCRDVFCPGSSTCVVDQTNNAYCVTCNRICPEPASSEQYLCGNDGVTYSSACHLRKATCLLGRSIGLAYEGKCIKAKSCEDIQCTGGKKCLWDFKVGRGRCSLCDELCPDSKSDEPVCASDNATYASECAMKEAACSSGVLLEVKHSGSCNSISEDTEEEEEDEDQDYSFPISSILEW

[16] = molecular target: Fibroblast growth factor 2 (Homo sapiens) (UniProt P09038); experiment: FGF2 binders on small-molecule microarrays, primary screen, biochemical, small-molecule microarray, 635/667 nm fluorescence (AID 1133); settings: small-molecule microarray binding, FGF2, fluorescence 635/667; higher = more signal
Chain of Fibroblast growth factor 2 (Homo sapiens) (P09038 whole entry, looked up): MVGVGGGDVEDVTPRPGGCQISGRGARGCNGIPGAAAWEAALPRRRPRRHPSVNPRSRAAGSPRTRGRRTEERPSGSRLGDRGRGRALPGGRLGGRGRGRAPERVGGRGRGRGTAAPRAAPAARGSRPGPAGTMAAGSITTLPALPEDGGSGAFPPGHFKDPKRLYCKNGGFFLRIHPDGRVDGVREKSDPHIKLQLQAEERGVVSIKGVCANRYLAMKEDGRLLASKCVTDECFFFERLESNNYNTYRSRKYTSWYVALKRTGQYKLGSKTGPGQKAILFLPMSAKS

[17] = mitochondrial membrane potential change in A549 cells, profiling panel, cell-based, JC-1 fluorescence, basal, 24 h, 100 nL (AID 1138); settings: higher = more signal;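 note: A549 lung adenocarcinoma cells under basal conditions with no added stimulus; test concentration not given here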
[18] = system: Lefty1; experiment: Lefty1 binders on small-molecule microarrays, primary screen, biochemical, small-molecule microarray, 635/667 nm fluorescence (AID 1139); settings: small-molecule microarray binding, fluorescence 635/667; higher = more signal
[19] = system: wheat germ agglutinin (Triticum aestivum), Alexa647-labelled; experiment: wheat germ agglutinin binders on compound microarrays, profiling panel, artefact control for SMM control-protein annotation, biochemical, small-molecule microarray, 635/667 nm fluorescence (AID 1140); settings: WGA-A647 binding, 635 nm fluorescence, higher = more signal;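 note: score merges 667 nm feature emission with signal to noise over triplicate slides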
[20] = molecular target: Luciferin 4-monooxygenase (Photinus pyralis) (UniProt P08659); experiment: firefly luciferase enzyme inhibitors, primary screen, biochemical, luminescence, purified enzyme, 2006 set (AID 1141); settings: SteadyGlo luminescence, 30 min, higher = more signal, called active from +8 up or from −8 down;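 note: cell-free assay with purified firefly luciferase at 100 ng per well in PBS; test concentration not given here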
Chain of Luciferin 4-monooxygenase (Photinus pyralis) (P08659 whole entry, looked up): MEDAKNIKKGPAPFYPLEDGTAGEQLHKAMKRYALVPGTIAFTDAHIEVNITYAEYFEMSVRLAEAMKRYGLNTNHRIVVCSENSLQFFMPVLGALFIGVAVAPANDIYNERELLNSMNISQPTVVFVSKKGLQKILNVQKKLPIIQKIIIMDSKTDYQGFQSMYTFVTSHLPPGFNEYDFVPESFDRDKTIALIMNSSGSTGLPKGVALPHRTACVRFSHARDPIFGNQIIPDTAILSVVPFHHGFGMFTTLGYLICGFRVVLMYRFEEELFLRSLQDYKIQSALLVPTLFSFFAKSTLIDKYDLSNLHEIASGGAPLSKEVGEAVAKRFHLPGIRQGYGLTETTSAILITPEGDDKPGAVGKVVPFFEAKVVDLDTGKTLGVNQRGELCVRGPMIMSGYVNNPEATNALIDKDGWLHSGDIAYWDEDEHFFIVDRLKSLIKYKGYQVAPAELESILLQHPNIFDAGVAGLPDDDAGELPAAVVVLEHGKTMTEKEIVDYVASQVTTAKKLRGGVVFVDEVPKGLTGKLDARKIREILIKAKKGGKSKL

Compound	composite z-score [1]	composite Z-score [2]	composite z-score [3]	composite z-score [4]	composite z-score [5]	composite z-score [6]	composite z-score [7]	composite z-score [8]	composite z-score [9]	composite z-score [10]	composite z-score [11]	composite z-score [12]	composite z-score [13]	composite z-score [14]	composite z-score [15]	composite z-score [16]	z-score [17]	composite z-score [18]	composite z-score [19]	z-score [20]
C=C(CCCC)/C(=C/C[C@@H](OC(=O)c1ccncc1)c1ccc(OCCO)cc1)c1cc(C(=O)OC)ccc1OC	0.445	-0.367 (inactive)	-0.0288	-0.123	0.554	0.517	0.546	1.12	0.0685	0.249	0.551	1.12	0.0056	-0.117	0.641	0.0097	1.21	0.865	0.229	-0.551 (inactive)
O=C(c1ccccc1)N1C(=O)[C@@]2(Cc3ccccc31)N=C(c1ccc(OCCCO)cc1)O[C@H]2c1ccccc1	-0.85	0.718 (inactive)	0.33	0.14	0.575	2.41	1.22	1.31	0.897	1.14	1.39	1.21	1.23	0.657	1.4	1.45	-1.02	0.856	0.811	-1.14 (inactive)
O=C1C2C=CC(C(O)Cc3ccccc3)N(n3cnnc3)C2C(=O)N1Cc1ccccc1 (stereo not given)	1.03	-0.188 (inactive)	0.206	0.0248	0.449	1.14	0.75	0.646	-0.748	0.779	1.38	0.396	-0.249	0.573	-0.185	-0.279	-1.48	-0.648	1.31	0.921 (inactive)
CC1(C)[C@@H]2CC(C(O)C3C=CC4C(=O)N(Cc5ccccc5)C(=O)C4N3n3cnnc3)=C[C@H]1C2 (stereo not given in full)	0.925	-0.132 (inactive)	-0.0079	-0.0866	0.651	1.39	0.641	1.34	0.371	0.39	0.356	1.19	0.218	0.744	0.86	0.321	-0.287	0.625	0.901	1.62 (inactive)
C=CCOC(=O)[C@H]1[C@@H]2C(=O)O[C@@H](c3ccccc3)[C@@H](c3ccccc3)N2[C@@H](c2ccc(OCCOC(=O)[C@H]3C[C@H]4C(=O)N[C@@H](CCCCN(C)C)C(=O)N4[C@H]3c3ccc(O)cc3)cc2)[C@]12C(=O)Nc1ccc(I)cc12	0.412	0.432 (inactive)	0.282	-0.0028	0.493	1.45	0.651	1.31	1.18	1.15	2.49	1.23	0.739	0.991	1.34	1.64	-0.665	1.59	0.784	0.69 (inactive)
